Many of the other results were omitted from the sample, so hits are more common in it than they were.
ALOX12 inh: Primary qHTS assay for inhibitors of human arachidonate 12S-lipoxygenase (ALOX12): Round 2; Potency, µM (series often up to 108 µM), actives largely listed as inhibitors; AID 1671190, 2021; actives 1.1% (n = 580,000); Polyunsaturated fatty acid lipoxygenase ALOX12 (Homo sapiens), P18054; purified 12hLO, xylenol orange hydroperoxide absorbance
Target sequence (P18054 whole entry, looked up): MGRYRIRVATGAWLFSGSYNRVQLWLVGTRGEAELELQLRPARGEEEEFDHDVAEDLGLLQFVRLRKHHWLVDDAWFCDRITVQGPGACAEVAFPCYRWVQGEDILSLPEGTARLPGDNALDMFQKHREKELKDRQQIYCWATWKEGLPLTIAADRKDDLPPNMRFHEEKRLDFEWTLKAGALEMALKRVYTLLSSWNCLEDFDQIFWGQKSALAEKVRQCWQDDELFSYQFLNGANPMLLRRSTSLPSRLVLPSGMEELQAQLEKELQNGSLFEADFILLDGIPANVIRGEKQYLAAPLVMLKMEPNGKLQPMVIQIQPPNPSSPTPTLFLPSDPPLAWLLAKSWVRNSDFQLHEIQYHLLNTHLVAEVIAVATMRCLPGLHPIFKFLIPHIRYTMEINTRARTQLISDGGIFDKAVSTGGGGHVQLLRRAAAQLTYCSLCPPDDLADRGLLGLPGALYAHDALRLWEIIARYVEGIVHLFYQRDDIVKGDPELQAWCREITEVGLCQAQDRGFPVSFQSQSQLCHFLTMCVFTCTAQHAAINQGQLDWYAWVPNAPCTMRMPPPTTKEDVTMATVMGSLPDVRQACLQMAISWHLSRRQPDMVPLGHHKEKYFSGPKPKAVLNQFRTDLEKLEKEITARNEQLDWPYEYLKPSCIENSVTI
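Purified human 12hLO (150 nM final) in 25 mM Hepes, 0.01% Triton X-100, pH 7.0 was preincubated 15 min at room temperature with compound. Then 40 uM arachidonic acid was added, 30 min. Hydroperoxide was read by Fe-XO absorbance ratio 573/405 nm.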
TDP1 cell CPT: qHTS for Inhibitors of human tyrosyl-DNA phosphodiesterase 1 (TDP1): qHTS in cells in presence of CPT. chicken DT40 Tdp1-/-;hTDP1 cells + 20 nM CPT, ATP luminescence, 48 h. Potency, µM (highest dose often 46.2 µM), usual class: inhibitors. actives 12% (n = 420,000). AID 686979, 2013; note: nearly all actives have a fitted effect of over 55% in size
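Chicken DT40 Tdp1-/- cells complemented with human TDP1, 400 cells/well, exposed to compounds plus 20 nM camptothecin for at least 48 h at 37 C; viability read as ATP content by CellTiter-Glo luminescence.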
TDP1 cell noCPT: qHTS for Inhibitors of human tyrosyl-DNA phosphodiesterase 1 (TDP1): qHTS in cells in absence of CPT | Potency, µM (series often up to 46.2 µM), hits mostly inhibitors | actives 15% (n = 420,000) | DT40 Tdp1-/- hTDP1 cells, no CPT, ATP luminescence, 48 h | AID 686978, 2013; note: nearly all actives have a fitted effect of over 55% in size
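A cellular qHTS used chicken DT40 cells lacking endogenous Tdp1 but carrying stably transfected human TDP1. Compounds were applied without camptothecin, and cell growth kinetics were judged by ATP-dependent luminescence after ≥48 hr.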
HT1080-NT tox: qHTS for induction of synthetic lethality in tumor cells producing 2HG: qHTS for the HT-1080-NT fibrosarcoma cell line | HT-1080-NT fibrosarcoma viability, CellTiter-Glo ATP luminescence, 48 h | actives 1.6% (n = 360,000) | AID 686970, 2013 | Potency, µM (titrated, usually from 46.1 µM), most hits filed as cytotoxic;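 note: NT is the 2HG producing partner of a matched IDH1 knockdown line; nearly all actives have a fitted effect of over 55% in size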
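Fibrosarcoma NT cells, 750 per well in 5% FBS RPMI, were exposed to compound for 48 hours. Viability: CellTiter-Glo luminescence.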
IL-1B inflam inh: qHTS for Inhibitors of Inflammasome Signaling: IL-1-beta AlphaLISA Primary Screen; THP-1 LPS/ATP IL-1B secretion, AlphaLISA, 16 h; hits give low values; activity change, % at 57.5 µM; actives 4.7% (n = 360,000); in the data active = activity change below about -50%; inconclusive = mostly about -30% to -49%
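Secreted IL-1B measured by AlphaLISA bead assay after 16 h compound exposure of THP-1 cells; compounds (final up to 57.5 uM) added 1 h before LPS (250 ng/mL) and ATP (1.25 mM) stimulation; lower signal means less secretion.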
HT1080 IDH1KD tx: qHTS for induction of synthetic lethality in tumor cells producing 2HG: qHTS for the HT-1080-IDH1KD cell line; HT-1080 IDH1 knockdown viability, ATP luminescence, 48 h; Potency, µM (top dose mostly 46.1 µM), hits mostly cytotoxic; actives 2% (n = 360,000); AID 686971, 2013
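Using the IDH1-knockdown HT-1080 line run in the same batch and compound series as the NT line, viability after 48 h at 37 °C was determined by CellTiter-Glo luminescence and expressed as % activity.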
Hits are given with their value; - = inactive; ? = inconclusive; . = not tested or not shown; [ ] = remark or other dose. Unless noted, calls come from the whole dose curve; as a rule, active = well fitted curve in the direction sought with a large enough effect; inconclusive = small, poorly fitted or top-dose-only effect, or another doubt; inactive = no such curve, though single readings can be large; an effect the other way counts as inactive or inconclusive.

SMILES	ALOX12 inh	TDP1 cell CPT	TDP1 cell noCPT	HT1080-NT tox	IL-1B inflam inh	HT1080 IDH1KD tx
COC(=O)c1ccc(C23CC4(C2)[C@H](CN(C)[C@@H]4c2ccccc2)C3c2ccc(Cl)nc2)cc1 (some centres not stated)	-	?	15µM	-	-	-
COc1ccc(NC(=O)C2=NO[C@@H]3CN(Cc4ccc(F)cc4)C[C@H]23)cn1	-	.	.	.	.	.
CC(NC(=O)Cc1ccccc1)C(=O)O (configuration not stated)	-	-	-	-	-	-
Clc1cc(NC2CCCCCC2)n2nccc2n1	-	.	.	.	.	.
O=C(CC1C(=O)NCCN1C(=O)Nc1ccc(C(F)(F)F)cc1)Nc1ccc(F)cc1 (configuration not stated)	?	?	?	-	?	-
c1cc(Nc2cccc3nccnc23)c2nccnc2c1	-	-	-	-	-54	-
COc1cccc2c(=O)n(CC(=O)Nc3ccccc3)ccc12	?	-	-	-	-	-
COC[C@@H]1CN(Cc2cnn(C)c2C)C[C@H]1c1ccncc1	-	.	.	.	.	.
COc1ccc(Cl)cc1NC(=O)C1CCN(S(=O)(=O)c2ccc(F)cc2)CC1	-	?	18.4µM	.	.	.
COc1ccc(-c2nnc(C[C@@H]3C[C@@H](C(C)C)[C@H](CNCc4ccncc4)C=C3C)o2)cc1	-	.	.	.	.	.
CCCCCCCCCCOC(=O)C[N+](C)(C)C/C=C(/C)Cl	-	8.2µM	3.7µM	-	?	-
Cc1ccc(S(=O)(=O)N2CCCCC2CCNC(=O)C(=O)NCc2cccnc2)cc1 (configuration not stated)	-	21µM	18µM	?	-	?
COc1cc(NC(=O)c2ccccc2OCc2ccccc2)cc(OC)c1OC	-	?	16µM	-	-	-
COc1ccc(Cl)cc1NC(=O)C1CCN(S(=O)(=O)c2ccc3c(c2)CC(C)N3C(C)=O)CC1 (configuration not stated)	-	16.4µM	20.6µM	.	.	.
COc1ccc2[nH]c(=O)c(CN(C(=O)c3cccnc3)c3ccc(C)c(C)c3)cc2c1	-	12µM	?	-	-	-
O=C(COc1ccc([N+](=O)[O-])cc1)Nc1ccc2oc(-c3ccc(F)cc3)nc2c1	7.9µM	.	.	.	.	.
Cc1ccc2c(c1)C1CN(C)CCC1N2Sc1ccccc1[N+](=O)[O-] (configuration not stated)	?	?	16.4µM	16.4µM	-88.8	?
O=C(Nc1cccc(Oc2ccccc2)c1)c1ccc(-n2cncn2)c2ccoc12	-	18µM	?	-	-	?
COc1cccc([C@@H]2CN(C(=O)c3ccc(CO)o3)C[C@H]2C(=O)O)c1	-	.	.	.	.	.
O=C(Nc1ccccc1)c1cccc(Cn2cc(C(F)(F)F)ccc2=O)c1	-	?	20.6µM	-	-	-
Cc1c(Cl)cccc1N=C1NC(=O)CS1	-	-	-	-	-	-
COc1ccc(CN2CCC(N3CCNC3=O)CC2)cc1	-[12.5 µM]	.	.	.	.	.
CCn1c(SCC(=O)c2ccc(Br)s2)nnc1-c1ccccc1OC	-	.	.	.	.	.
COc1cc(OC)c2ccc(=O)oc2c1C(CCN1CCCC1)c1ccc2c(c1)OCO2 (configuration not stated)	-	?	18µM	-	-	-
O=c1ccn2c(n1)OC1CC2OC1COC(c1ccccc1)(c1ccccc1)c1ccccc1 (configuration not stated)	-	.	.	.	.	.
SMILES	ALOX12 inh	TDP1 cell CPT	TDP1 cell noCPT	HT1080-NT tox	IL-1B inflam inh	HT1080 IDH1KD tx
CC(=O)c1cccc(OCc2cc(C(=O)N3CCSCC3)no2)c1	-	-	-	-	-	-
Cc1ccc2ccc[n+](Cc3ccccc3)c2c1	-	16.4µM	9.2µM	-	-	-
CC(C)N(C(=O)[C@H]1C[C@H](CC(=O)NCCCn2ccnc2)C(=O)N2CCc3c([nH]c4cc(-c5ccco5)ccc34)[C@]12C)C(C)C	-	-	-	-	-	-
Cc1ccc(-c2nnc(NC(=O)c3ccc([N+](=O)[O-])o3)o2)c(C)c1	?	16µM	13µM	?	?	?
COc1ccccc1C(=Cc1ccc([N+](=O)[O-])cc1)C(=O)O	-	-	-	-	-	-
COc1ccc(C(=O)Nc2ccnn2C2CCN(C(=O)CN)CC2)cc1	-	.	.	.	.	.
CCNc1nc(NCC)n2c(SCC(=O)Nc3ccc(CC)cc3)nnc2n1	.	21µM	?	-	-	-
O=C(Nc1ccc(F)cc1F)NC1CCN(Cc2c(F)cccc2Cl)CC1	-	?	20.6µM	-	.	?
CC(C)(C)c1ccc(/C=C2\Oc3cc(O)ccc3C2=O)cc1	-	20.6µM	?	?	-73.8	?
CCOC(=O)[C@H]1[C@H]2COc3ccc(Br)cc3[C@@H]2N2C(=O)c3cc(Br)ccc3NC(=O)[C@@]12C	-	?	18.4µM	-	-	-

Bioassay records: PubChem, National Center for Advancing Translational Sciences (NCATS)
